# Records with an inconclusive call do not appear. Where a call stands in place of a potency, no number is given. A number with no mark means an inactive call. The source made the active and inactive calls. Calls come from the whole dose curve; as a rule, active = well fitted curve in the direction sought with a large enough effect; inconclusive = small, poorly fitted or top-dose-only effect, or another doubt; inactive = no such curve, though single readings can be large; an effect the other way counts as inactive or inconclusive.
# How the values were obtained:
# [1] = molecular target: Calcium and integrin-binding protein 1 (Homo sapiens) (UniProt Q99828); assay: Primary qHTS for Identification of Calcium Integrin Binding Protein 1 (CIB1) Competitor (AID 1508620); note: potency is the fitted concentration of half-maximal effect
# Sequence of Calcium and integrin-binding protein 1 (Homo sapiens) (Q99828 whole entry, looked up): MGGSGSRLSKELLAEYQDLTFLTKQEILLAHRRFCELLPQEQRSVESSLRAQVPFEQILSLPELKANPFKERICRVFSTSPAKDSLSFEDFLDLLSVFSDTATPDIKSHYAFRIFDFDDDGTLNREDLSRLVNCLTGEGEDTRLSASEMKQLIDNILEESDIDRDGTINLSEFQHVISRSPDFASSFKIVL
# Method in brief: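 CIB1-GST (1 uM final) and compound incubated 15 min at room temperature before adding FITC-alphaIIb peptide tracer (100 nM final). Competition for binding read by fluorescence polarization (ex 480, em 540) after another 15 min at room temperature.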
# [2] = Primary fluorescence-based thiol-reactive (MSTI) qHTS assay for identification of artifact compounds. (AID 1845221);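 note: thiol-reactive compounds lower the probe fluorescence signal; nearly all actives have a fitted effect of over 65% in size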
# Method in brief: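 In PBS pH 7.4 with 2% DMSO, each compound met 4 uM MSTI for one hour at ambient temperature, shielded from light, before fluorescence detection.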
# KB-3-1 = assay: Cytotoxic Profiling of Annotated Libraries Using Quantitative High-Throughput Screening (AID 1296008); conditions: Five cell lines viability, CellTiter-Glo ATP luminescence, 48-72 h; max response: stronger effect = lower value; note: potency is the fitted concentration of half-maximal effect; nearly all actives have a fitted effect of over 60% in size
# Method in brief: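 Cytotoxicity was measured as CellTiter-Glo ATP luminescence, read after 10 min at room temperature. Compound treatment of the cells lasted 48 or 72 hr at 37 degrees Celsius in a qHTS format.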
# CAOV3 = assay: Primary qHTS to identify gynecologic anti-cancer compounds using libraries of approved drugs and bioactive compounds (AID 1345084); conditions: Gynecologic cancer cell panel viability, ATPlite luminescence, 48 h; series mostly up to 57.5 µM; note: nearly all actives have a fitted effect of over 55% in size; note: potency is the fitted concentration of half-maximal effect
# Method in brief: (§1)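 Five-concentration response, 48 h; readout is ATP-driven luciferase luminescence.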
# JEG-3 = assay: as above; conditions: Gynecologic cancer cell panel viability, ATPlite luminescence, 48 h; series mostly up to 57.5 µM
# Method in brief: as §1
# SKOV3 = assay: as above; conditions: Gynecologic cancer cell panel viability, ATPlite luminescence, 48 h; series mostly up to 57.5 µM
# Method in brief: as §1
# [3] = test system: Zika virus NS2B-NS3 protease (unlinked complex); assay: Primary screen GU Rhodamine qHTS for Zika virus inhibitors: Unlinked NS2B-NS3 protease assay (AID 1347159); note: nearly all actives have a fitted effect of over 60% in size
# Method in brief: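 Unlinked NS2B/NS3, 25 nM; Rhod110 peptide, 1.5 microM; compounds, up to 114 microM. Reaction run 15 min at RT in 10 mM Tris-HCl pH 8.0, 0.01% Tween 20; kinetic fluorescence change fitted with a 4-parameter Hill model.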
# [4] = test system: Zika virus NS2B-NS3 protease (linked construct); assay: Primary screen NINDS Rhodamine qHTS for Zika virus inhibitors (AID 1347160); note: nearly all actives have a fitted effect of over 55% in size
# Method in brief: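 Single-chain NS2B-NS3 protease, 25 nM, pH 8.0; compounds preincubated 15 min. Activity: Rhodamine110 release from 1.5 microM substrate over 15 min, room temperature, data fitted to 4-parameter Hill.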
# [5] = Primary redox qHTS assay for identification of artifact compounds. (AID 1845223)
# Method in brief: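 Redox-cycling detection via DTT (250 uM final) oxidation coupled to Amplex Red (25 uM)/HRP (250 mU/mL) in HBSS. 15 min preincubation plus 30 min after DTT, room temperature. Ex/Em 525/598 nm; 4-parameter Hill fit against DMSO and 10 uM DA3003.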
Structure (SMILES),Potency [1],Potency [2],Potency (KB-3-1),Potency (CAOV3),Potency (JEG-3),Potency (SKOV3),Potency [3],Potency [4],Potency [5],"activity change, negative = thiol reactive [2]",redox activity (% of DA3003) [5]
C=C1[C@@H](C)[C@H]2[C@H](Cc3ccccc3)NC(=O)[C@]23OC(=O)/C=C/C(=O)CCC[C@@H](C)C/C=C/[C@H]3[C@@H]1O,20000 nM (active),inactive,5800 nM (active),12600 nM (active),inactive,25100 nM (active),–,–,–,–,–
CC(=O)OC[C@]12C[C@H](O)C(C)=C[C@H]1O[C@@H]1[C@H](O)[C@@H](O)[C@@]2(C)[C@]12CO2,inactive,–,2270 nM (active),3980 nM (active),–,3980 nM (active),inactive,inactive,inactive,–,–
COC1CC(O[C@H]2CC[C@]3(C)C4CC[C@]5(C)[C@@H](C6=CC(=O)OC6)[C@@H](OC(C)=O)C[C@]5(O)C4CC[C@@H]3C2)OC(C)C1O (some centres undefined),inactive,inactive,563 nM (active),1260 nM (active),–,794 nM (active),–,–,–,–,–
CC1=CC2OC3[C@H](O)C[C@@](C)([C@]34CO4)[C@@]2(CO)[C@H](O)C1=O (some centres undefined),inactive,inactive,4610 nM (active),–,inactive,–,inactive,–,inactive,–,–
CC(=O)O[C@@H]1[C@@H](O)[C@H]2O[C@@H]3C=C(C)[C@@H](O)C[C@]3(CO)[C@]1(C)[C@]21CO1,inactive,–,805 nM (active),–,–,1260 nM (active),inactive,inactive,inactive,–,–
CO[C@@H]1C[C@H](O[C@H]2CC[C@@]3(C)C(CCC4C3CC[C@]3(C)[C@@H](C5=CC(=O)OC5)[C@@H](OC(C)=O)CC43O)C2)O[C@H](C)[C@@H]1O[C@H]1O[C@H](CO[C@@H]2O[C@H](CO)[C@@H](O)[C@H](O)[C@H]2O)[C@@H](O)[C@H](O)[C@H]1O (some centres undefined),inactive,–,979 nM (active),2240 nM (active),–,2000 nM (active),inactive,inactive,–,43.8% [at 11.5 µM],15.6% [at 11.5 µM]
CC(=O)OC[C@]12C[C@H](OC(=O)CC(C)C)C(C)=C[C@H]1O[C@@H]1[C@H](O)[C@@H](O)[C@@]2(C)[C@]12CO2,inactive,inactive,39.9 nM (active),–,1580 nM (active),–,inactive,–,inactive,–,–
CC1=C[C@H]2O[C@@H]3[C@H](O)[C@@H](O)[C@](C)([C@@]2(CO)C[C@@H]1O)[C@]31CO1,inactive,inactive,1460 nM (active),11200 nM (active),–,–,inactive,inactive,inactive,–,–
CC[C@H]1C[C@@H]2CC[C@@H](O2)[C@@H](C)C(=O)O[C@H](CC)C[C@H]2CC[C@H](O2)[C@H](C)C(=O)O[C@@H](C)C[C@@H]2CC[C@@H](O2)[C@@H](C)C(=O)O[C@H](CC)C[C@H]2CC[C@H](O2)[C@H](C)C(=O)O1,inactive,–,15.3 nM (active),398 nM (active),inactive,251 nM (active),inactive,inactive,inactive,–,–

# — PubChem BioAssay (NCATS)
